# From PubChem BioAssay AID504850 (National Center for Advancing Translational Sciences (NCATS), 2011)
# About 1,200 (52%) of roughly 2,300 compounds were called active. Roughly 34% stayed inconclusive and do not appear here. Calls follow the shape of the dose curve; as a rule, active = well fitted inhibition curve with a large enough effect; inconclusive = small, poorly fitted or top-dose-only effect, or effect the other way; inactive = no such curve, though single readings can be large or run the other way. So high a share suggests a set chosen from earlier hits. The list shows a part of the results.
# Test: Confirmation screen for delayed death inhibitors of the malarial parasite plastid, 48 hour incubation; also: nearly all actives have a fitted effect of over 65% in size
# Settings: P. falciparum-infected erythrocytes, luciferase growth; series mostly up to 28.7 µM
# Outline: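 Single-generation (48 h, 37 C) exposure of integrated firefly luciferase-reporter P. falciparum in red cells, 0.1% parasitemia at 2% hematocrit, Albumax-supplemented RPMI. Falling luciferase signal marks parasite growth inhibition.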
# Potency is read from the fitted curve at half-maximal effect.
row,SMILES,Potency
1,N#Cc1cc(Oc2cccc3cccnc23)c(-n2nnc3ccccc32)cc1C#N,5.01 µM (active)
2,Cc1ccc(C(=O)Nc2ccccc2SCC2CSc3nc4ccccc4c(=O)n32)cc1 (configuration not stated),11.2 µM (active)
3,COc1ccc(C(=O)NC(=S)N(C)C2CCCCC2)cc1,inactive
4,CN1CCN(c2ncnc3c2c(-c2ccccc2)cn3-c2ccc(F)cc2)CC1,11.2 µM (active)
5,COc1ccc(N2CCc3c(C)nc4c(OC)cc(OC)cc4c32)c(OC)c1,11.2 µM (active)
6,O=C(Nc1ccc(Cl)cc1)c1ccc(CN2CCc3ccccc3C2)cc1,14.1 µM (active)
7,CN(CCNC(=O)c1ccc(CS(=O)(=O)c2ccc(Br)cc2)o1)CCc1ccccc1,4.47 µM (active)
8,Cc1cc[n+]2cc(-c3cccc([N+](=O)[O-])c3)c(-c3cccc([N+](=O)[O-])c3)cc2c1,0.631 µM (active)
9,Cc1csc(NC(=O)Cc2coc3cc(C)c(C(C)C)cc23)n1,14.1 µM (active)
10,CC(NC(=O)c1cc2sccc2n1C)c1ccc2c(c1)OCCO2 (configuration not stated),inactive
11,O=C(Nc1ccccc1)N1CCC(O)(c2cccc(C(F)(F)F)c2)CC1,11.2 µM (active)
12,O=C(NCc1cccnc1)/C(=C\c1ccc(-c2cccc(Cl)c2)o1)S(=O)(=O)c1ccccc1,12.6 µM (active)
13,Cc1cc(NC(=O)CSc2sc3c(O)cc(=O)[nH]c3c2C#N)ccc1Br,14.1 µM (active)
14,O=C1c2ccccc2-n2c1nc1ccccc1c2=O,0.708 µM (active)
15,COc1ccccc1OCC(=O)Nc1cc(Cl)ccc1Oc1ccccc1,inactive
16,Cc1cccc(C2Nc3ccccc3C(=O)N2c2ccccc2)n1 (configuration not stated),inactive
17,O=C(CSc1nc2ccccc2n1-c1ccccc1)Nc1ncc(Cl)cc1Cl,11.2 µM (active)
18,CN(CCCN1CCOCC1)C(=O)c1ccc2nc(Cc3cccc(Cl)c3)oc2c1,14.1 µM (active)
19,O=C(COC(=O)C1C2CC3OC(=O)C1C3C2)Nc1ccccc1 (configuration not stated),inactive
20,Cc1c(O)ccc2c(CN(C)Cc3ccccc3)cc(=O)oc12,14.1 µM (active)
21,CCOC(=O)C1=C(C)NC(C)=C(C(=O)OCC)C1c1cc(N)ccc1OC(F)F,5.62 µM (active)
22,CCCN1CCN(C(=O)C2CCN(S(=O)(=O)c3ccc4c(c3)NC(=O)C(C)S4)CC2)CC1 (configuration not stated),12.6 µM (active)
23,CC(=O)Nc1ccc(NC(=O)c2ccc(C3SCC(=O)N3CCc3ccccc3)cc2)cc1 (configuration not stated),8.91 µM (active)

row,SMILES,Potency
1,Cc1ccc(S(=O)(=O)Nc2cccc3cccnc23)c([N+](=O)[O-])c1,5.01 µM (active)
2,CCCOc1ccccc1/C=C1\SC(N2CCCCC2)=NC1=O,11.2 µM (active)
3,NC(=O)C1CCN(CC(=O)Nc2cccc(C(=O)Nc3cccc(C(F)(F)F)c3)c2)CC1,2 µM (active)
4,CC(=O)Nc1sc2c(c1-c1nc3ccccc3s1)CCN(C(C)C)C2,4.47 µM (active)
5,O=C(NC1CCCCC1)c1ccc(CS(=O)Cc2ccccc2Cl)o1 (configuration not stated),12.6 µM (active)
6,Cc1c(OCC(=O)NCC(O)c2ccccc2)ccc2c3c(c(=O)oc12)CCC3 (configuration not stated),14.1 µM (active)
7,O=C(N[C@@H](Cc1ccccc1)C(=O)CCl)OCc1ccccc1,inactive
8,CC1=NNC(=O)/C1=C\c1cn(-c2ccccc2)nc1-c1cccs1,8.91 µM (active)
9,O=C(/C=C/c1ccncc1)c1ccc(NC(=O)c2ccccc2F)cc1,12.6 µM (active)
10,C/C(CC(=O)NC1CCCCC1)=N\NC(=O)COc1ccc(C)cc1Br,inactive
11,O=C(NCc1ccc2[nH]c3c(c2c1)CCCC3)c1ccc(S(=O)(=O)N2CCCC2)cc1,15.8 µM (active)
12,CCOc1ccc(CNC(=O)c2cc3oc4ccccc4c3n2C)cc1,inactive
13,Cc1cccc(N(C)C(=O)CN(C)S(=O)(=O)c2ccc3c(c2)c(=O)n(C)c(=O)n3C)c1,12.6 µM (active)
14,CC(SC#N)C(=O)C12CC3CC(CC(C3)C1)C2 (configuration not stated),8.91 µM (active)
15,CC1CCCCC1NC(=O)/C(C#N)=C/C=C/c1ccccc1[N+](=O)[O-] (configuration not stated),5.01 µM (active)
16,COc1cc(/C=N/NC(=O)c2cc(-c3ccccc3OC(C)C)nc3ccccc23)ccc1O,14.1 µM (active)
17,C[C@@H](CN1C2=NC[C@H](Cc3ccc(O)cc3)N2C[C@H]1Cc1ccc(O)cc1)NC(=O)CCC1CCCCC1,8.91 µM (active)
18,CO[C@H](C(=O)[C@@H](O)[C@@H](C)O)C1Cc2cc3cc(O[C@H]4C[C@@H](O[C@H]5C[C@@H](O)[C@H](O)[C@@H](C)O5)[C@@H](O)[C@@H](C)O4)c(C)c(O)c3c(O)c2C(=O)[C@H]1O[C@H]1C[C@@H](O[C@H]2C[C@@H](O[C@H]3C[C@](C)(O)[C@H](O)[C@@H](C)O3)[C@H](O)[C@@H](C)O2)[C@H](O)[C@@H](C)O1 (some centres not stated),0.562 µM (active)
19,CCCCNC(=O)c1onc(CSc2ccc(Cl)cc2)c1C(=O)O,inactive
20,O=C(O)c1ccccc1NS(=O)(=O)c1cccc(-n2sc3ccccc3c2=O)c1,15.8 µM (active)
21,Cc1c(NC(=S)NC(=O)C(C)(C)C)c(=O)n(-c2ccccc2)n1C,inactive
22,O=C(Nc1ccc(N2CCOCC2)c(Cl)c1)c1cc2ccccc2o1,2.51 µM (active)
23,COc1cc(/C=C/C(=O)c2ccc(NS(=O)(=O)c3ccc(C)cc3)cc2)ccc1OC(F)F,12.6 µM (active)

row,SMILES,Potency
1,CSc1c[n+]2c(n1C)CCC2,inactive
2,Cc1cc(OCC(=O)N2CCCC2)cc(C)c1Cl,inactive
3,CCCc1c(NC(=O)Nc2ccc(F)cc2)cnn1-c1ccccc1,15.8 µM (active)
4,Cc1cc(C)cc(C(=O)NC(CC(N)=O)c2ccc(NCC3CC3)c([N+](=O)[O-])c2)c1 (configuration not stated),inactive
5,N#Cc1cc(C(=O)c2cc(Cl)ccc2O)cn(-c2ccccc2)c1=O,14.1 µM (active)
6,C/C=C(\C)CN1CCc2cc(OC)c(OC)cc2C1,inactive
7,CCOC(=O)c1cc(-c2ccc(C)cc2)n(CCC(=O)NCCN(C)C)c1C,11.2 µM (active)
8,CCOC(=O)c1cnc2c(C)c(Cl)ccc2c1NCCCN1CCOCC1,14.1 µM (active)
9,Cc1ccc(C)c(/C=C/C(=O)c2ccccc(=O)c2O)c1,14.1 µM (active)
10,CCOC(=O)c1ccc(N2N=C(C)/C(=C/C=C/c3ccco3)C2=O)cc1,6.31 µM (active)
11,Fc1ccc(CSc2nncn2NCc2ccc3c(c2)OCO3)cc1,inactive
12,O=C(NCc1ccccn1)c1cc(-c2ccc(-c3ccccc3)cc2)nc2ccccc12,15.8 µM (active)
13,Cc1cccc(C(=O)Nc2ccccc2SCC2CSc3nc4ccccc4c(=O)n32)c1 (configuration not stated),11.2 µM (active)
14,CC(C)OCCCNc1ncnc2c1[nH]c1ccc(F)cc12,4.47 µM (active)
15,CCc1ccc(NC(=O)CSc2nc3n[nH]c(C)c3c(=N)n2-c2cccc(OC)c2)cc1,5.62 µM (active)
16,O=C(COc1ccccc1)Nc1nnc(-c2ccc(F)cc2)o1,inactive
17,O=c1[nH]c(C(F)(F)F)nc2ccc3ccccc3c12,inactive
18,CCN1CCN(Cc2c(O)ccc3c2O/C(=C\C=C\c2ccccc2)C3=O)CC1,3.98 µM (active)
19,Cc1cccc(C)c1NC(=O)CCCSc1nnc(-c2ccc(F)cc2)n1-c1ccccc1,15.8 µM (active)
20,CCCN1CCC(NC(=O)CC2C(=O)NCCN2Cc2cccc(OC)c2)CC1 (configuration not stated),inactive
21,O=C(NC12CC3CC(CC(C3)C1)C2)c1ccc([N+](=O)[O-])o1,6.31 µM (active)
22,CO[C@H]1OC2O[C@@]3(C)CC[C@H]4[C@H](C)CC[C@@H]([C@H]1C)[C@@]24OO3 (some centres not stated),0.0708 µM (active)
23,CC(C)(C)OC(=O)CNC(=O)c1[nH]cnc1C(=O)NC1CCN(C(=O)OC(C)(C)C)CC1,14.1 µM (active)

row,SMILES,Potency
1,CC(C)C[C@H](NC(=O)c1[nH]cnc1C(=O)N[C@@H](Cc1ccccc1)C(=O)OC(C)(C)C)C(=O)OC(C)(C)C,6.31 µM (active)
2,Cc1ccsc1/C=N/NC(=O)c1nnn(-c2nonc2N)c1-c1ccc2c(c1)OCO2,1.26 µM (active)
3,Cc1cccc2cc3c(nc12)SC(=NCC1CCCO1)N(Cc1ccco1)C3 (configuration not stated),1.78 µM (active)
4,COC(=O)c1ccc(Sc2nnnn2-c2ccccc2)c([N+](=O)[O-])c1,11.2 µM (active)
5,Cc1ccc(-c2cc(NC(=O)CCl)n(-c3ccccc3)n2)cc1,10 µM (active)
6,CCCc1c(NC(=O)Nc2ccc(F)cc2)cnn1-c1ccc(Cl)cc1,12.6 µM (active)
7,COC(=O)CC1C(=O)NCCN1C(=S)Nc1ccc(F)cc1 (configuration not stated),14.1 µM (active)
8,COCCNC(=O)c1cccc(OC2CCN(Cc3ccc(C(C)C)cc3)CC2)c1,14.1 µM (active)
9,Cc1ccc(CN2CCC(CNS(=O)(=O)c3ccc(-c4ccc(=O)[nH]n4)s3)CC2)cc1,5.01 µM (active)
10,O=C(NCc1ccccc1)C(c1cccnc1)N(C(=O)c1ccccn1)c1ccccc1F (configuration not stated),inactive
11,O=C(CCN1C(=O)c2ccccc2C1=O)C1=NN[C@@H]2C(=O)N(c3ccc(F)cc3)C(=O)[C@H]12,inactive
12,COc1ccc(/C=C/C(=O)c2ccc(NS(=O)(=O)c3ccc(C)cc3)cc2)cc1O,7.94 µM (active)
13,O=C(NCc1cccc(Cl)c1)C1CCC(=O)N(CC2CCCCC2)C1 (configuration not stated),14.1 µM (active)
14,CSc1ccccc1OCc1cc(C(=O)NCCn2ccnc2C)no1,inactive
15,Cc1ccc(Nc2cc(C)nc3ccc(C)cc23)cc1,10 µM (active)
16,CCOC(=O)C1=C(C)N=c2s/c(=C\c3ccc(OCC(=O)O)cc3)c(=O)n2C1c1ccc(OC(C)C)cc1 (configuration not stated),5.01 µM (active)
17,CCN1CCCC1CNC(=O)CS(=O)(=O)Cc1nc(-c2ccccc2C)oc1C (configuration not stated),11.2 µM (active)
18,OC(c1cc(C(F)(F)F)nc2c(Cl)cc(Cl)cc12)C1CCCCN1 (configuration not stated),0.0282 µM (active)
19,Cn1cnc([N+](=O)[O-])c1Sc1ccc(Br)cc1,inactive
20,CSc1ccccc1OCc1cc(C(=O)N2C[C@H]3CC[C@H]2C3)no1,inactive
21,O=C(CN1C2=NCCCN2c2ccccc21)c1ccc2c(c1)OCO2,11.2 µM (active)
22,CCC/C(=N\NC(=O)c1ccco1)c1ccc(Cl)s1,11.2 µM (active)
23,COC(=O)c1ccc(CSc2ccccc2C)o1,inactive
